Screen size: about 330,000 compounds; about 7,300 (2.2%) were called active.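 Rule for the calls: active = inhibition of at least 40%; inactive = the rest.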 The sample as a whole holds a higher share of actives than the screen did.

Broadly, the inhibition is the drop in the measured response relative to a control, in per cent.

The experiment can be described thus: growth inhibitors of tim10-1 mutant yeast, primary screen, luminescence, uHTS (AID 463190).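 Note: mutant grown at 25 °C; 0% = DMSO wells with yeast and 100% = wells holding no yeast.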 The note with it: S. cerevisiae tim10-1 ts strain growth, BacTiter-Glo, 24 h; at 20 µM; active compounds read high.
With `COC(=O)c1cc2c(N)c(C(=O)c3ccc(Cl)cc3)sc2nc1C(OC)OC`, the inhibition was 10.6% (inactive).

As for `CC(=O)NCCC(=O)Nc1nc(-c2ccc3c(c2)OCCO3)cs1`, the inhibition is 4.76% (inactive).

With `COc1ccc(NCc2nnc(SCc3ccccc3)n2-c2ccc(OC)cc2)cc1`, the inhibition was 49.4% (active).

As to `CCOC(=O)C1=C(c2ccccc2)NC(=O)NC1c1cc(OC)c(OC)cc1OC` (stereo not given), the inhibition was 2.13% (inactive).

Turning to `CCc1ccc(S(=O)(=O)N/N=C\c2ccc([N+](=O)[O-])o2)cc1`, the inhibition is 30.4% (inactive).

As to `Cc1occc1-c1nnc(SCC(=O)NC2(C#N)CCCC2)n1C`, the inhibition is -2.1% (inactive).

As to `CCN(C(=O)COC(=O)c1ccccc1O)c1cccc2ccccc12`, the inhibition is 24.2% (inactive).

In the case of `CC1=NNC(=O)C1CC(=O)N/N=C/c1ccncc1` (stereo not given), the inhibition is 7.67% (inactive).

With `Cn1c(C(=O)OC(C(=O)NC2CCCCC2)c2ccccn2)cc2sccc21` (stereo not given), the inhibition was 40.4% (active).

For the compound `O=C1c2cccnc2C(Nc2ccc(S(=O)(=O)N3CCCCCC3)cc2)N1Cc1ccccc1` (stereo not given), the inhibition was 34.2% (inactive).

As to `Cc1ccc(OC(=O)CCC(=O)Nc2ccc(Br)cc2)cc1`, the inhibition is 0.584% (inactive).

Consider `Cc1ccccc1CC1(CO)CCCN(Cc2ccc3c(c2)OCCO3)C1` (stereo not given), for which the inhibition was 8.67% (inactive).

In the case of `O=C(c1ccc(F)cc1)n1c(=S)nc2ccccn21`, the inhibition was 26.9% (inactive).

For the compound `COc1ccc(C(=O)COC(=O)CNC(=O)c2cccs2)cc1Br`, the inhibition is -2.83% (inactive).

For the compound `COc1ccc(-c2cn[nH]c2-c2ccc(OC)cc2)cc1`, the inhibition is 38.8% (inactive).

With `COc1ccc(OCC(=O)NNC(=O)C2CCC2)cc1`, the inhibition was -8.95% (inactive).

In the case of `O=C(COC(=O)c1cccc(Cl)c1)NC1CCCCCCC1`, the inhibition is 8.83% (inactive).

On to `O=C(O)C1CCCN1S(=O)(=O)c1ccc(Br)cc1` (stereo not given), for which the inhibition is -5.99% (inactive).

Take `COc1ccc(NC(=O)c2sc(N3CCOCC3)nc2-c2ccccc2)c(OC)c1`: the inhibition was 33.9% (inactive).

With `O=C(Nc1ccccc1Cl)/C(Cl)=C(\Cl)S(=O)c1ccccc1` (stereo not given), the inhibition was 78.1% (active).

Consider `NS(=O)(=O)c1ccc(NC(=S)Nc2ccc(Br)c(Cl)c2)cc1`, for which the inhibition was 55.7% (active).

As to `CCO[C@H]1OC(C(=O)O)=C[C@@H](C2CCCCC2)[C@@H]1CCCO`, the inhibition was -21.3% (inactive).

`Cc1onc(-c2ccccc2Cl)c1C(=O)OCC(=O)c1ccccc1`: the inhibition is 11.7% (inactive).

As for `CCc1noc(C)c1C(=O)Nc1nc2ccc(OC)cc2s1`, the inhibition is 26.7% (inactive).

Turning to `O=C(CSc1nccn1-c1cccc(F)c1)NC1CCCC1`, the inhibition is -5.65% (inactive).

As to `O=C1c2ccccc2C(=O)c2c1cccc2N1CCN(CCO)CC1`, the inhibition was 15.9% (inactive).

As to `CC(=O)Oc1ccc2c(c1)C(=O)c1ccccc1C2=O`, the inhibition was 52.2% (active).

Turning to `CC(C)(C)OC(=O)C[C@@H]1C/C=C\C[C@@H](CC(=O)N[C@H](CO)Cc2ccccc2)C(=O)NCCOC1=O`, the inhibition is -5.51% (inactive).

`Cc1ccc(N/C(N)=N/c2nc(C(F)(F)F)cc(C(F)(F)F)n2)cc1`: the inhibition was 14.4% (inactive).

On to `C=CCNc1nc(N)c(C(=C(C#N)C#N)c2ccccc2)s1`, for which the inhibition is 32% (inactive).

For the compound `CCc1nccn1S(=O)(=O)c1cccc([N+](=O)[O-])c1`, the inhibition was -8.99% (inactive).

Turning to `Cc1nc(-c2ccccc2)cn2c1nc1ccccc12`, the inhibition is 40.7% (active).

As for `N#CC1(C#N)C(C(=O)C23CC4CC(CC(C4)C2)C3)C12CCOCC2` (stereo not given), the inhibition was 47.6% (active).

For `Cc1ccc(SC(C)C(=O)NCc2ccc(F)cc2)cc1` (stereo not given), the inhibition is 9.06% (inactive).

Take `COc1ccc(C(=O)Nc2nc(-c3ccc(OC)cc3)c(-c3ccc([N+](=O)[O-])cc3)s2)cc1`: the inhibition was 14.1% (inactive).

On to `Cc1cccc(NC(=O)Nc2cccc(Oc3c(F)c(F)c(F)c(F)c3F)c2)c1`, for which the inhibition was 21.3% (inactive).

As for `CC(=O)NC(CC(=O)Nc1cccc(S(=O)(=O)N2CCCC2)c1)c1ccccc1` (stereo not given), the inhibition is 19.9% (inactive).

Turning to `COc1ccc(-n2c(=S)[nH]c3sc4c(c3c2=O)CCc2ccccc2-4)cc1`, the inhibition was 6.58% (inactive).

Turning to `Cc1ccc2[nH]c(C)c(CCNC(=O)NC3CCCCC3)c2c1`, the inhibition was 11.4% (inactive).

Turning to `Cc1ccc(C(=O)O)cc1S(=O)(=O)NCC1CCCO1` (stereo not given), the inhibition was -1.57% (inactive).

With `O=C(/C=C/c1ccccc1)N/C(=C/c1ccccc1)C(=O)Nc1ccccc1O`, the inhibition was 32.3% (inactive).

As for `O=C(CS(=O)(=O)c1ccccc1)Nc1ccc(S(=O)(=O)Nc2ccccn2)cc1`, the inhibition is 0.086% (inactive).

For `Cc1cc(CNCc2c(C(=O)N(C)Cc3ccccc3)nc3ccccn23)nn1C`, the inhibition was 10.5% (inactive).

Regarding `CN(C)CCN(C(=O)C1CCCCC1)c1nc2cc3c(cc2s1)OCO3`, the inhibition was 16.1% (inactive).

Consider `Cc1ccc2nc(-c3ccc(Br)cc3)cn2c1`, for which the inhibition was -3.32% (inactive).

On to `O=C(CCCN=C1NS(=O)(=O)c2ccccc21)OCC(=O)c1ccc(F)c(F)c1`, for which the inhibition was 11.8% (inactive).

Turning to `COc1cc(C(=O)NCC(=O)NCCSc2ccc(Br)cc2)cc(OC)c1OC`, the inhibition is 9.46% (inactive).

For `O=C(O/N=C(/c1ccccc1)c1ccncc1)c1ccccc1[N+](=O)[O-]`, the inhibition was 41.3% (active).

Take `O=C(O)c1cccc(S(=O)(=O)N2CC=C(c3ccccc3)CC2)c1`: the inhibition is 13.4% (inactive).

As to `C/C(=N/NC(=S)Nc1ccccc1)c1ccc2c(c1)OCO2`, the inhibition was 36.6% (inactive).

For `COc1ccc(/C=N/Nc2ncnc3sc4c(c23)CCCC4)cc1O`, the inhibition was 40.7% (active).

`Cc1cccc(C2c3[nH]c4ccccc4c3CCN2C(=O)c2cc(-c3cccn3C)n[nH]2)n1` (stereo not given): the inhibition is 44% (active).

As for `O=[N+]([O-])c1ccccc1S(=O)(=O)Nc1cccc2cccnc12`, the inhibition is 34.8% (inactive).

For the compound `CNC(=S)NNC(=O)c1oc2nc(-c3ccccc3)cc(-c3ccco3)c2c1N`, the inhibition was 18.1% (inactive).

Regarding `Cc1cc(Nc2ccccc2)n(C(=O)c2ccc(N)cc2)n1`, the inhibition was 50.1% (active).

Turning to `Cc1ccc(N2C(=O)C3C4C=CC(CC4)C3C2=O)cc1Br` (stereo not given), the inhibition was 6.71% (inactive).

Regarding `CNC[C@@H]1Oc2c(NS(C)(=O)=O)cccc2C(=O)N([C@@H](C)CO)C[C@H]1C`, the inhibition was -4.12% (inactive).

As for `CC(C)C(O)C1CCN(Cc2nc(Cc3ccccc3Cl)no2)CC1` (stereo not given), the inhibition is 15.8% (inactive).

In the case of `CC(=O)NC(Cc1ccccc1)C(=O)NC1CCN(c2ncccc2[N+](=O)[O-])CC1` (stereo not given), the inhibition is 10.4% (inactive).

Take `c1ccc2c(NCC3CCCO3)nc(-c3ccncc3)nc2c1` (stereo not given): the inhibition was 33.4% (inactive).

The values above are taken from PubChem BioAssay AID463190 (Sanford-Burnham Center for Chemical Genomics, 2010).
